High-throughput results from PubChem BioAssay.
GDH-TPI inh = inhibits GDH-TPI coupling enzymes, artifact for Mtb FBA screen; actives 1.2% (n = 360,000); GDH-TPI coupled enzyme counterscreen, NADH absorbance; inhibition, % at 4.8 µM; in the data active = inhibition above about 30%
UGM FP inh = inhibitors of M. tuberculosis UDP-galactopyranose mutase | AID 504406 | P9WIQ1 | purified UGM, fluorescence polarization probe displacement | actives 0.06% (n = 320,000) | inhibition, % at 10 µM; in the data active = inhibition above about 10%, passing the limit was not always enough; inconclusive = no clear call, values can overlap the other calls
RecA intein inh = inhibitors of M. tuberculosis RecA intein splicing; P9WHJ3; cell-free RecA intein splicing, fluorescence; inhibition, % (concentration not given with the values); actives 0.75% (n = 290,000); AID 2221; in the data active = inhibition above about 30%; inconclusive = no clear call, values can overlap the other calls
Rv3671c protease = inhibits the M. tuberculosis serine protease Rv3671c; P9WHR9; inhibition, % at 5.96 µM; actives 0.048% (n = 320,000); AID 2606; in the data active = inhibition above about 38%;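 note: extracellular domain of Rv3671c used as enzyme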
Target sequence (P9WHR9 whole entry, looked up, the tested form may be a part): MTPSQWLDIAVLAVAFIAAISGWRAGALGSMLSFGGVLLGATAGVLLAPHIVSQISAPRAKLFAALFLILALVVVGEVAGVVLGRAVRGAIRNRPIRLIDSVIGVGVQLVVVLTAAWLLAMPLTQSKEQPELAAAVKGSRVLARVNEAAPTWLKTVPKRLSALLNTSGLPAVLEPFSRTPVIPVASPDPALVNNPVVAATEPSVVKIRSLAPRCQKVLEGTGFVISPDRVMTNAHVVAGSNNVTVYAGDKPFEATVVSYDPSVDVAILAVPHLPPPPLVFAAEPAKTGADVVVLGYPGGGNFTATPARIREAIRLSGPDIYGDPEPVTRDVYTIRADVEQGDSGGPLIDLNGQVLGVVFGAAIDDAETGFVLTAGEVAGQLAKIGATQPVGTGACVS
Mtb FBA inh = inhibitors of M. tuberculosis fructose-bisphosphate aldolase; P9WQA3; purified M. tuberculosis FBA, fluorescence read-out; inhibition, % at 1 µM; actives 2.3% (n = 360,000); in the data active = inhibition above about 27%
Mtb bLac sens = beta-lactam sensitization of Mtb H37Rv | M. tuberculosis H37Rv growth with meropenem, percent inhibition | inhibition, % at 25 µM | actives 0.27% (n = 330,000) | AID 434955; call rule not given here;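 note: growth measured after seven days incubation then overnight dye step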
Large screens that a line does not name were inactive. An excerpt weighted towards active compounds, which were near 4% of everything screened.

CN1c2ccccc2-c2nc3ccccc3n2C1c1ccccn1 (stereo unspecified)	Mtb FBA inh 47
O=C(Cc1nc2ccccc2[nH]1)c1ccc(Br)cc1	GDH-TPI inh 31.6
Cc1nc(S/C(=C/c2ccc(OCc3ccc(C(=O)O)cc3)cc2)C(=O)O)n[nH]1	GDH-TPI inh 31.3
CCC(C)n1c(=N)c(C#N)cc2c(=O)n3cc(C)ccc3nc21 (stereo unspecified)	none
O=C(NC1CCCC1)c1cc2c(=O)n3ccccc3nc2s1	Mtb FBA inh 178 (no result: RecA intein inh)
CCOC(=O)[C@H]1[C@H]2COc3ccc(Cl)cc3[C@@H]2N2C(=O)[C@@H](C)NC(=O)[C@@]12C	none (no result: RecA intein inh)
CCOc1ccc(/C=C(\C#N)C(=O)Nc2ccccn2)cc1	GDH-TPI inh 38
COc1ccc(Oc2coc3cc(O)ccc3c2=O)cc1	GDH-TPI inh 44.8 (no result: Rv3671c protease)
O=C(N/N=C/c1ccc2c(c1)OCO2)c1ccc(NC(=O)c2ccccc2Cl)cc1	GDH-TPI inh 35
C/C(=N\n1c(C)nc2ccccc2c1=O)c1ccc(N)cc1	GDH-TPI inh 35
O=c1oc2c(CN3CCOCC3)c(O)ccc2c2c1CCCC2	Mtb FBA inh active
CC1(C)Cc2c(c(=S)nc(-c3ccccc3)n2CCN2CCOCC2)CO1	GDH-TPI inh 51
O=c1nc2ccc(Cl)cn2c2ccc(S(=O)(=O)N3CCOCC3)cc12	Mtb FBA inh 176
COc1cccc(/C=C2\SC(=O)N(CCC(=O)NC3CCS(=O)(=O)C3)C2=O)c1 (stereo unspecified)	none
Cc1ccc(S(=O)(=O)N2CCN(C(=O)COC(=O)/C=C/c3cccc([N+](=O)[O-])c3)CC2)c(C)c1	none (no result: UGM FP inh, RecA intein inh, Rv3671c protease, Mtb bLac sens)
O=C(O)c1cccc2c1C(=O)c1ccccc1C2=O	none
O=c1c(-c2nc3ccccc3s2)cccn1Cc1ccc(Cl)cc1	Mtb FBA inh 142
N#C/C(=C\c1ccc(OCc2ccc(C(=O)O)cc2)cc1)C(=O)NCc1ccccc1	GDH-TPI inh 36 (no result: RecA intein inh)
CCOC(=O)C1=CCC(c2cccs2)N(S(=O)(=O)c2ccc(C)cc2)C1 (stereo unspecified)	none (no result: GDH-TPI inh, UGM FP inh, RecA intein inh, Rv3671c protease, Mtb bLac sens)
Cc1nn(CCc2nn[nH]n2)c2nc(-c3ccc(C4CCCCC4)cc3)cc(C(F)(F)F)c12	RecA intein inh 34 (no result: Mtb bLac sens)
N=c1c(C(=O)NCc2ccco2)cc2c(=O)n3ccccc3nc2n1CCc1ccccc1	Mtb FBA inh 126
C[n+]1ccccc1/C=C/c1ccc2ncccc2c1	none (no result: Rv3671c protease)
Cc1ccc(NC(=S)N/N=C/c2ccc(OCCC(C)C)cc2)c(C)c1	GDH-TPI inh 35.9
COc1ccc(NC(=O)c2cc3c(=O)n4ccccc4nc3n2C)c(OC)c1	none
NNC(=O)Cn1c(-c2ccccn2)nc2ccccc21	none
O=C(NCCS(=O)(=O)N1CCN(c2ccccc2)CC1)c1ccccc1F	none
COc1cccc(/C=N/Nc2nc(Nc3ccccc3)nc(-n3nc(C)cc3C)n2)c1O	none
CCN(CC)c1ccc(/C=N/n2c(C)cc(C)cc2=O)cc1	GDH-TPI inh 33.0
Cc1ccc(S(=O)(=O)N2CCN(C(=O)COC(=O)COc3cccc(C(F)(F)F)c3)CC2)c(C)c1	none (no result: RecA intein inh)
C=CCNc1oc(/C=C/c2ccccc2)nc1C#N	GDH-TPI inh 48, Mtb FBA inh active (no result: Mtb bLac sens)
COCCNC(=O)C(=O)NCC(c1ccc2c(c1)OCO2)N1CCN(c2ccc(F)cc2)CC1 (stereo unspecified)	none
COc1ccc2c(c1)c1ncn(CCN3CCNCC3)c(=O)c1n2C	Mtb FBA inh 129
N#Cc1ncc(-c2ccc3c(c2)OCCOCCOCCOCCO3)nc1C#N	RecA intein inh 35.6
CC(C)c1ccc(C(=O)Nc2ccc(S(=O)(=O)NC3=NCCCCC3)cc2)cc1	none (no result: UGM FP inh, RecA intein inh, Rv3671c protease, Mtb bLac sens)
C/C(=N\NC(=O)c1ccccc1O)c1c(O)n(Cc2ccccc2)c(=O)[nH]c1=O	GDH-TPI inh 46.8
CCC(C)Nc1nc(N)c([N+](=O)[O-])c(NCCO)n1 (stereo unspecified)	none
Cc1cc(C)cc(CC2CC(=O)N(c3ccc([N+](=O)[O-])cc3)C2=O)c1 (stereo unspecified)	none
COc1cc(/C=C/C(=O)OCC(=O)NCc2ccco2)ccc1O	none
COc1ccc(/C=C2/SC(=S)N(c3ccc(S(=O)(=O)Nc4nccs4)cc3)C2=O)cc1	none
CCOc1cc(/C=N\NC(=O)c2c(C)nc3ccccn23)ccc1O	GDH-TPI inh 48
Cc1cc(O)c(C=O)c2c1C(=O)Oc1c(CO)c(O)c3c(c1O2)C(O)OC3=O (stereo unspecified)	Rv3671c protease 56.7 (no result: RecA intein inh)
CCCc1nnc(NC(=O)CCC(=O)NC2CCCCCC2)s1	none
CC(C)Cn1c(-c2ccccc2)nc(=S)c2c1CCCC2	GDH-TPI inh 34
N#Cc1nc(-c2ccc(F)cc2)oc1N1CCCCC1	Mtb FBA inh 178.2
CC1=C(C(=O)N2CCOCC2)CC(CC(=O)NCCc2ccccn2)C(=O)N1Cc1ccc(C(C)(C)C)cc1 (stereo unspecified)	none (no result: UGM FP inh, RecA intein inh, Rv3671c protease, Mtb bLac sens)
CCOC(=S)SCC(=O)Nc1nc(-c2ccccc2)cs1	RecA intein inh 43
CN(Cc1ccc(Cl)cc1)C(=O)CCl	RecA intein inh 62.9
COCOc1cc(O)c2c(=O)c(OCOC)c(-c3ccc(OCOC)c(OCOC)c3)oc2c1	none
O=c1c2[nH]c3ccccc3c2ncn1CCN1CCOCC1	Mtb bLac sens inconclusive (no result: RecA intein inh)
O=C(COc1ccc([N+](=O)[O-])cc1)Nc1ccc(C(=O)Nc2ccccc2C(=O)O)cc1	none
CCc1ccc2c(CSc3nnnn3C)cc(=O)oc2c1	GDH-TPI inh 33.8
CC(=O)c1ccc(NC(=S)NC(=O)/C=C/c2ccco2)cc1	GDH-TPI inh 51
O=C(Nc1cccc(S(=O)(=O)N2CCCCCC2)c1)C1CC(=O)N(c2ccc3c(c2)OCCO3)C1 (stereo unspecified)	none
CC(C)NC(=O)c1onc(CSc2ccc(F)cc2)c1C(=O)NC(C)C	none
CCN1C(=O)[C@H]2[C@H]3CN=C(SCc4ccc(Cl)cc4)N3[C@@](C)(C(=O)OC)[C@H]2C1=O	none (no result: UGM FP inh, RecA intein inh, Rv3671c protease, Mtb bLac sens)
O=C(CN1C(=O)S/C(=C\c2ccccc2Cl)C1=O)NCCCn1ccnc1	GDH-TPI inh 35.3
Cc1cc(C)c2c(n1)nn1c(NCCCN(C)C)cc(C)nc21	Mtb FBA inh active
CCc1nnc(NC(=O)c2sc3nc4c(cc3c2N)CCCCC4)s1	none
CC(NS(=O)(=O)c1c(N)n(C)c(=O)n(C)c1=O)c1ccccc1 (stereo unspecified)	none
CCc1ccc(N(C(=O)c2snc(C(N)=O)c2N)C(C(=O)NC2CCCC2)c2ccco2)cc1 (stereo unspecified)	none
Cn1c(=O)c(=O)n(C)c2cc(S(=O)(=O)CCC(=O)Nc3ccccc3C(F)(F)F)ccc21	none (no result: UGM FP inh, RecA intein inh, Rv3671c protease, Mtb bLac sens)
COC(=O)C1=C(N)Oc2cc(C)n(CC3CCCO3)c(=O)c2C1c1ccccc1OC (stereo unspecified)	none
COc1ccc(C)cc1NC(=O)C1CCCN1C(=O)OCc1ccccc1 (stereo unspecified)	none (no result: UGM FP inh)
CCCCCCSc1ccc([C@@H]2[C@@H]3C(=O)N(C)C(=O)[C@@H]3[C@]3(C(=O)OC)CCCCN23)cc1OC	none
CCOc1ccc(-c2cc(C)[n+](CCN3CCOCC3)c(-c3ccc(OCC)cc3)c2)cc1	GDH-TPI inh 41.0
